# Source: PubChem BioAssay (NCI)
# About 83,000 compounds went through this panel and 20% of them were active in at least one assay; those are over-represented in the sample as a whole.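 96-well plates, one dose, 48 hours. Percent growth reported; active if below 10.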 Activity calls are given as the source filed them.
# Test system: MDA-MB-468 breast
# Experiment: NCI-60 one-dose screen, 48 h (100 = growth as untreated, 0 = no growth, -100 = all killed)
# Conditions: 10 µM unless noted
row,SMILES,growth
1,NC1=NC(c2ccc(Cl)cc2)C2=C(N1)/C(=C/c1ccc(Cl)cc1)CCC2 (centres undefined),62.2% (inactive)
2,O=C(N/N=C/c1cccc(O)c1O)c1ccccc1,-12.6% (active)
3,COc1ccc(/C=C2\CCC3C(CCCC34OCCO4)C2=O)cc1 (centres undefined),70.5% (inactive)
4,Cc1noc(C)c1CSc1ccccc1C(=O)N1CCN(c2cccc(C(F)(F)F)c2)CC1,38.1% (inactive)
5,CNC(=O)c1cc(Oc2ccc(NC(=O)Nc3cc(C(C)(C)C)nn3-c3ccc4ncccc4c3)c(F)c2)ccn1,-61.8% (active)
6,CC(C)(C)c1ccc(S(=O)(=O)N[C@H]2CC[C@H]3[C@@H]4CCc5cc(O)c([N+](=O)[O-])cc5[C@H]4CC[C@]23C)cc1,99.9% (inactive)
7,[2H]C([2H])([2H])Oc1ccc(/C=C/C(=O)/C=C(O)/C=C/c2ccc(OC([2H])([2H])[2H])c(OC([2H])([2H])[2H])c2)cc1OC([2H])([2H])[2H],1.44% (active)
8,COc1ccc(S(=O)(=O)n2ccc(-c3ccc4c(c3)CCC(C)(C)O4)n2)cc1OC,28.4% (inactive)
9,COc1cc(-c2cc(-c3nc4ccccc4[nH]3)[nH]n2)cc(OC)c1OC,14.7% (inactive)
10,Nc1ccc(N=Nc2ccccc2)cc1[N+](=O)[O-],-6.35% (active)
11,Cc1ccc(-c2nc3nc(-c4ccc(Br)cc4)nc(N4CCCNCC4)c3o2)cc1,-65% (active)
12,COc1ccc(OC)c(/C=C2\COc3ccc(O)cc3C2=O)c1,82.7% (inactive)
13,Brc1ccc(-c2nnc3c4[nH]ccc4ncn23)cc1,104% (inactive)
14,O=C1Nc2ccccc2/C1=C\c1nc(-c2ccccc2)n2ccccc12,-1.63% (active)
15,COc1cc2c3c(n(CCCNC4CCCC4)c(=O)c2cc1OC)-c1cc2c(cc1C3=O)OCO2,70.9% (inactive)
16,COC(=O)C1Cc2ccccc2CN1C(=O)c1ccc2c(c1)Cc1ccccc1-2 (centres undefined),14.5% [50 µM] (inactive)
17,C=C(C)[C@@H]1CC[C@]2(C(=O)OCCOCCOCC[P+](c3ccccc3)(c3ccccc3)c3ccccc3)CC[C@]3(C)[C@H](CC[C@@H]4[C@@]5(C)CC[C@H](C)C(C)(C)[C@@H]5CC[C@]43C)[C@@H]12,-67.6% (active)

row,SMILES,growth
1,Cc1cccc2c1C[C@@]1(C2=O)C(c2ccc(C(C)(C)C)cc2)=NOS1=O (some centres undefined),88.2% (inactive)
2,COC(=O)/C(CCC=C(C)C)=C1\[C@@H](OC(C)=O)C[C@@]2(C)[C@H]1CC(=O)[C@H]1[C@@]3(C)CC[C@H](NCc4ccccc4)[C@@H](C)[C@@H]3CC[C@@]12C,87.2% (inactive)
3,O=c1c2cc(F)ccc2sc2c(NCCN3CCCCC3)nc3ccccc3c12,6.41% (active)
4,COc1cccc(/C=N/NC(=O)c2cnn3c2NC(c2ccccc2)C3)c1Oc1ccccc1 (centres undefined),47.3% (inactive)
5,O=C(/C=C/c1ccc(O)c(O)c1)N1CCN(c2ccc(Cl)cc2)CC1,39.7% (inactive)
6,CCN(CC)CCNC(=O)c1c(C)[nH]c(/C=C2\C(=O)Nc3ccc(F)cc32)c1C,-56.4% (active)
7,CC(=O)CC(=O)c1ccccc1.[Cu+2],96.7% (inactive)
8,COC1=CC(c2ccc[nH]2)=N/C1=C\c1[nH]c(C)c(CCCn2cc(CCCCCCCCC[C@@H]3Cc4cc(O)ccc4C4CC[C@]5(C)[C@@H](O)CC[C@H]5C43)nn2)c1C (some centres undefined),30.1% (inactive)
9,C#Cc1nc(C2=C(C)C(=O)/C(=N/OC(C)=O)C2)cs1,69.9% (inactive)
10,O=C(O)c1cn(C2CC2)c2cc(N3CCN(C(=O)N/N=C/c4cccc5ccccc45)CC3)c(F)cc2c1=O,103% (inactive)
11,c1ccc2c(c1)[nH]c1c2cc[n+]2cc3c(cc12)CCCC3,-14.5% (active)
12,CC12CCC(C(=O)CC1=O)C2(C)C (centres undefined),99.3% (inactive)
13,Cc1nc2cc(NC(=O)CN3CCN(CCN4C(=O)c5cccc6cccc(c56)C4=O)CC3)ccc2s1,38.2% (inactive)
14,COC(=O)c1ccc2c(C(=Nc3ccc(N(C)C(=O)CN4CCN(C)CC4)cc3)c3ccccc3)c(O)[nH]c2c1,91% (inactive)
15,COc1c(C2CC(=O)Nc3c2c(C)nn3-c2nc3ccccc3[nH]2)cc2c(c1OC)OCO2 (centres undefined),29.6% (inactive)
16,CN1C(=O)[C@H]2c3c1cccc3[C@@]13NC(=O)O[C@H]1[C@H](CCC3(C)C)C2(C)C,78.6% (inactive)
17,Clc1ccc2oc3c(NCCCN4CCOCC4)c4ccccc4nc3c2c1,5.24% (active)
